{
  "source": "PubChem BioAssay (NCI)",
  "note": "This is part of a sample that, as a whole, favours compounds with a hit. Of some 83,000 tested, about 20% had one in any assay.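 Plates (96-well) were seeded with cells, treated with compound at one concentration, and incubated for 48 hours before percent growth was determined.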 The source made the active and inactive calls. Rule for the calls: active = growth percent below 10; inactive = the rest.",
  "data": [
    {"system": "OVCAR-8 ovarian", "assay": "NCI-60 one-dose screen, 48 h (100 = growth as untreated, 0 = no growth, -100 = all killed)", "conditions": "10 µM unless noted", "values": [
      {"smiles": "O=C(OCC1CCCO1)c1ccc([N+](=O)[O-])cc1", "note": "(stereo not drawn)", "growth": "99.2% (inactive)"},
      {"smiles": "Cc1ccc(NC(=O)c2ccccc2Cl)cc1", "growth": "115% (inactive)"},
      {"smiles": "C/C(O)=C(/C=N\\C(=S)Nc1ccc(S(=O)(=O)Nc2nccs2)cc1)C(=O)Nc1ccccc1C", "growth": "87.7% (inactive)"},
      {"smiles": "NC(=S)N/N=C/c1ccc(Cl)cc1", "growth": "92.9% (inactive)"},
      {"smiles": "Oc1ccc(CCC2CCNc3ccccc32)cc1", "note": "(stereo not drawn)", "growth": "73.4% (inactive)"},
      {"smiles": "O=C(NC1CCCCC1)c1ccc(Cl)cc1", "growth": "105% (inactive)"},
      {"smiles": "CCOC(=O)CO", "growth": "109% (inactive)"},
      {"smiles": "CC(c1ccccc1)N(C)C", "note": "(stereo not drawn)", "growth": "117% (inactive)"},
      {"smiles": "CC(CCC#N)(CCC#N)C(=O)c1ccccc1", "growth": "105% (inactive)"},
      {"smiles": "Cc1ccc2nc(-c3ccc(N=Cc4ccccc4O)cc3)sc2c1", "growth": "87.5% (inactive)"},
      {"smiles": "Nc1cc2ccccc2c(O)c1O", "growth": "-69.9% (active)"},
      {"smiles": "CCOc1ccccc1NC(=O)CCl", "growth": "86.9% (inactive)"},
      {"smiles": "CCC12OC(COc3ccccc3)CN1CCN2c1ccccc1", "note": "(stereo not drawn)", "growth": "96.5% [100 µM] (inactive)"},
      {"smiles": "Cc1ccc(S(=O)(=O)CCCl)cc1", "growth": "101% (inactive)"},
      {"smiles": "CC(C)c1ccccc1NC(=O)N1CCC(C(C)C)CC1", "growth": "105% (inactive)"},
      {"smiles": "COc1ccc(C2CC(c3ccccc3)=Nc3ccccc3S2)cc1", "note": "(stereo not drawn)", "growth": "115% (inactive)"},
      {"smiles": "NC(CO)(CO)c1ccccc1", "growth": "103% (inactive)"},
      {"smiles": "C=CC(=O)OC1CCC(C(C)(C)CC)CC1", "note": "(stereo not drawn)", "growth": "107% (inactive)"},
      {"smiles": "Cc1[nH]n(-c2ccccc2)c(=O)c1C=NC(=S)C(N)=S", "growth": "99.9% (inactive)"},
      {"smiles": "COc1cccc2c1Cc1ccccc1-2", "growth": "112% (inactive)"},
      {"smiles": "NC(=O)N1CCOCC1", "growth": "103% (inactive)"},
      {"smiles": "CCC(=O)Oc1ccc2ccccc2c1", "growth": "100% (inactive)"},
      {"smiles": "C=CCN1CCCC1=O", "growth": "110% (inactive)"},
      {"smiles": "O=C(O)c1cccc(-n2ncc(Cl)c(Cl)c2=O)c1", "growth": "107% (inactive)"},
      {"smiles": "Cc1ccc(OC(=O)c2ccccc2)cc1", "growth": "101% (inactive)"},
      {"smiles": "O=Cc1c(O)c2ccccc2[nH]c1=O", "growth": "95.1% (inactive)"},
      {"smiles": "CC(=O)c1ccc(C)cc1", "growth": "108% (inactive)"},
      {"smiles": "N#Cc1ccc2nc[nH]c2c1", "growth": "104% (inactive)"},
      {"smiles": "CC(=O)[C@@]1(O)CC[C@H]2[C@@H]3CC[C@@H]4CC(=O)CC[C@]4(C)[C@H]3[C@@H](O)C[C@@]21C", "growth": "101% (inactive)"},
      {"smiles": "COC(=O)Cc1cc(COC(C)=O)ccc1C", "growth": "108% (inactive)"},
      {"smiles": "c1ccc(-c2ccc3ccccc3c2)cc1", "growth": "97.1% (inactive)"},
      {"smiles": "C=CCC(OC(C)=O)c1ccc(C(C)C)cc1", "note": "(stereo not drawn)", "growth": "105% (inactive)"},
      {"smiles": "C=C(OC(C)=O)c1ccccc1", "growth": "101% (inactive)"},
      {"smiles": "Nc1cccc2cccc(O)c12", "growth": "86.7% (inactive)"},
      {"smiles": "CC(=O)c1cccs1", "growth": "102% (inactive)"},
      {"smiles": "CSCCC(NC(=O)C(Cl)Cl)C(=O)O", "note": "(stereo not drawn)", "growth": "96.7% (inactive)"},
      {"smiles": "O=C(O)CSCC(=O)Nc1cc(C(F)(F)F)ccc1Cl", "growth": "107% (inactive)"},
      {"smiles": "CCCCNC(=O)c1ccc(OCC)cc1", "growth": "103% (inactive)"}
    ]}
  ]
}
